Screening results deposited in PubChem BioAssay by National Center for Advancing Translational Sciences (NCATS).
Most compounds without a hit are left out; they make up all but 9.2% or so of the library.
SMN2 splice enh – qHTS Assay for Enhancers of SMN2 Splice Variant Expression | HEK293 SMN2-luciferase splicing reporter, luminescence, 30-36 h | Potency, µM (titrated, usually from 46.1 µM), without a hit: at the top dose activity change, positive = activation, actives largely listed as activators | actives 2.8% (n = 210,000) | AID 1458, 2008; further: % of control where 0% means no effect; nearly all actives have a fitted effect of over 55% in size
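HEK293 cells carry an SMN2 […]–luciferase reporter in which exon 7 inclusion puts luciferase in frame. Cells were plated 10-12 h before compound addition, then incubated 30-36 h at 37C. ONE-Glo luminescence was read; sodium butyrate at 4.5 mM final served as control.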
NPC1 promoter act – qHTS Assay for NPC1 Promoter Activators. Huh7 NPC1 promoter luciferase reporter, 24 h. Potency, µM (highest dose often 9.22 µM), for the others: top-dose activation, usual class: activators. actives 2.4% (n = 320,000); further: % of control where 0% means no effect; nearly all actives have a fitted effect of over 60% in size
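Compounds in DMSO were transferred onto Huh7 NPC1-luciferase reporter cells pre-incubated 2 h; after 24 h at 37 °C, Amplite reagent was dispensed and luminescence recorded 10 min later.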
FLuc modulator – qHTS profiling assay for firefly luciferase inhibitor/activator using purifed enzyme and Km concentrations of substrates (counterscreen for miR-21 project); purified FLuc, Km substrates, luminescence inhibition; actives 6.9% (n = 360,000); Potency, µM (top dose mostly 57.5 µM), without a hit: at the top dose activity change, negative = inhibition, most hits filed as inhibitors;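 further: plate controls were vehicle for no effect and reference inhibitor for full effect; nearly all actives have a fitted effect of over 55% in size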
Target sequence (P08659 whole entry, looked up): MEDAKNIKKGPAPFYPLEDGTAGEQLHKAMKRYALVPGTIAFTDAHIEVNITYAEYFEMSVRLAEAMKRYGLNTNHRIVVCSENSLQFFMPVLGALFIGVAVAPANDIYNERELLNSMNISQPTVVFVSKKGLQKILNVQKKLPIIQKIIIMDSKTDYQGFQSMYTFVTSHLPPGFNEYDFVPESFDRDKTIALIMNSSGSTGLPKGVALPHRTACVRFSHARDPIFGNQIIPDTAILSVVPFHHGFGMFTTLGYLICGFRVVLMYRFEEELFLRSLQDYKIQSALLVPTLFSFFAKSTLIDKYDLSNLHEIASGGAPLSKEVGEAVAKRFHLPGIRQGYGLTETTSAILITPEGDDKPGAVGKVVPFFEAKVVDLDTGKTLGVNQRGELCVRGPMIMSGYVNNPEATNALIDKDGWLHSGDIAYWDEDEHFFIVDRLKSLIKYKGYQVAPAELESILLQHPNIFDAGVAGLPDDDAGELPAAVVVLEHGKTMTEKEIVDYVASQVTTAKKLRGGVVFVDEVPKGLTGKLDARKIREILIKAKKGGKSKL
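Purified P. pyralis luciferase, 10 nM final, with Km-level 10 uM D-luciferin and 10 uM ATP in 50 mM Tris acetate pH 7.5, 10 mM Mg acetate, 0.01% Tween-20, 0.05% BSA; 6-point qHTS titration about 60 µM downward; luminescence read.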
Rab9 promoter act – qHTS Assay for Rab9 Promoter Activators | actives 2.8% (n = 320,000) | Huh7 Rab9 promoter-luciferase reporter, luminescence, 24 h | Potency, µM (highest dose often 9.22 µM), inactives show at the top dose activation, negative = inhibition, actives largely listed as activators; further: % of control where 0% means no effect; nearly all actives have a fitted effect of over 60% in size
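Luminescence read-out: Huh7 cells stably expressing Rab9-luciferase, treated 24 h with compound at 37 °C, then lysed with luciferase reagent for 10 min at ambient before reading.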
ELG1 repair inh – qHTS screen for small molecules that inhibit ELG1-dependent DNA repair in human embryonic kidney (HEK293T) cells expressing luciferase-tagged ELG1 | HEK293T ELG1-luciferase reporter, luminescence, 16 h; DNA damage induced by 5-fluorouridine | Potency, µM (doses to about 46.1 µM), for inactives: at the top dose activity change, negative = inhibition, usual class: inhibitors | actives 2.3% (n = 330,000) | AID 504467, 2011; further: on the % scale 0 is the no-effect control and ±100 the full control effect; nearly all actives have a fitted effect of over 55% in size
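Overnight (16 hr) co-exposure of 2,000 cells/well to 5-fluorouridine and compound at 37 °C preceded detection. Luciferase was quantified via ONE-Glo luminescence; loss of signal denotes inhibition.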
ELG1 genotox – qHTS screen for small molecules that induce genotoxicity in human embryonic kidney (HEK293T) cells expressing luciferase-tagged ELG1. actives 1.3% (n = 330,000). HEK293T ELG1-luciferase reporter, luminescence, 16 h. Potency, µM (highest dose often 46 µM), without a hit: at the highest dose activity change, positive = activation, hits mostly activators; further: % of control where 0% means no effect; nearly all actives have a fitted effect of over 60% in size
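Step 1: seed 2,000 HEK293T ELG1-luciferase cells per well. Step 2: add compound or DMSO, incubate 16 hr at 37 °C. Step 3: ONE-Glo, 30 min at room temperature, read luminescence.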
* hit, by the source's call; u = inconclusive; x = not tested or not shown; [ ] = dose if it differs, or a comment. The call rests on the fitted dose curve; in most records, active means well fitted curve in the direction sought with a large enough effect; inconclusive means small, poorly fitted or top-dose-only effect, or another doubt; inactive means no such curve, though single readings can be large; an effect the other way counts as inactive or inconclusive. Potency means the concentration at half of the fitted maximal effect.

SMILES	SMN2 splice enh	NPC1 promoter act	FLuc modulator	Rab9 promoter act	ELG1 repair inh	ELG1 genotox
Cc1ccc2nc(NC(=O)CCNS(=O)(=O)c3cccs3)sc2c1	-1%	17%	12µM*	22%	u	-4%
CC(C)(C)NC(=O)CN(C(=O)CNC(=O)c1cccs1)c1ccc2c(c1)OCCO2	-5%	0%	1%	-5%	1%	-1%
O=C1c2ccccc2C(=O)C1c1ccnc2ccccc12	0.4µM*	3.5µM*	0.15µM*	0.63µM*	u	u
COc1cccc(CN(C)C(=O)c2ccc(OCC(=O)N3CCOCC3)c(OC)c2)c1	x	-1%	3%	-5%	14%	1%
COc1cccc(OCc2cc(C(=O)N(C)Cc3nccn3C)no2)c1	x	2.8µM*	19µM*	1.8µM*	u	u
COCc1cc(C)nc2sc(C(=O)Nc3nccs3)c(N)c12	12%	u	17µM*	u	u	19%
Nc1c2c(nc3ccc(Br)cc13)N(Cc1ccccc1)CC2	-16%	0%	17µM*	0%	-6%	-2%
CCOc1cccc2cc(-c3csc(NC(=O)CCC(=O)NCCCN4CCC(C)CC4)n3)c(=O)oc12	8.9µM*	27%	17µM*	4µM*	u	10µM*
COc1ccc2nc3sc(C(=O)NCCCN4CCc5ccccc5C4)cc3cc2c1	1%	0%	19µM*	10%	3%	3%
Cc1ccccc1Nc1nn2c(=O)c3ccccc3nc2s1	16µM*	2.5µM*	2.7µM*	u	u	u
CC(OC(=O)c1nn(C(C)C)c(=O)c2ccccc12)C(=O)Nc1ncc(Cl)cc1Cl (stereo not given)	-2%	-1%	-1%	0%	-7%	-1%
Cc1ccc(-c2noc(C3CCCN(C(=O)c4ccccc4Br)C3)n2)cc1 (stereo not given)	x	15%	u	1%	u	10%
O=c1c2cccnc2n(Cc2ccccc2F)c(=O)n1Cc1ccc(F)cc1	-2%	x	0%	x	x	x
COc1ccc(CCNC(=O)Cn2c(-c3ccc(F)cc3)cc(C(C)=O)c2C)cc1OC	x	x	-5%	x	x	x
O=C(O)CCSc1ncnc2sc(-c3ccccc3)cc12	x	-23%	21µM*	-27%	-4%	-7%
O=C(COC(=O)c1cccs1)Nc1cccc(S(=O)(=O)N2CCCCC2)c1	x	x	x	x	2%	4%
CCCn1c(N)c(C(=O)CSc2nnc(-c3ccco3)n2Cc2ccccc2)c(=O)[nH]c1=O	-16%	1%	-1%	-2%	15µM*	-8%
CC1CN(C(=O)Nc2ccc(C(=O)NCCc3ccccc3)cc2)c2ccccc2S1 (stereo not given)	14µM*	x	-10%	x	x	x
O=C(CCCn1cc([N+](=O)[O-])cn1)Nc1ccc2c(c1)OCO2	x	10%	-3%	9%	19%	1%
COc1ccc2nc(C)cc(N/N=C/c3ccccc3)c2c1	x	-2%	9.5µM*	-5%	-9%	4%
COc1cc(NC(=O)C(C)C)ccc1NC(=O)c1ccco1	11µM*	4µM*	19µM*	1.1µM*	u	7.9µM*
CC(C)(C)c1ccc(CN2N=C(/C=C/c3ccccc3)CCC2=O)cc1	-9%	19%	-15%	-1%	-1%	-4%
COc1cc(NC(=O)CN2C(=O)C(C)N(c3ccc(C)cc3)C2=O)cc(OC)c1 (stereo not given)	x	2%	0%	1%	-6%	-1%
C=C(C)C1CC=C(C)C(OC(C)=O)C1 (stereo not given)	-2%	x	x	x	x	x
COc1cc2c(cc1OC)/C(=C/c1ccc(Cl)cc1)C(=O)OC2	-17%	-5%	4%	-5%	-12%	3%
SMILES	SMN2 splice enh	NPC1 promoter act	FLuc modulator	Rab9 promoter act	ELG1 repair inh	ELG1 genotox
COC(=O)c1cc(NC(=O)Nc2ccccc2)ccc1Cl	u	0%	15µM*	19%	u	-3%
O=C(O)CCC(=O)N1CCN(c2ccc(C(=O)c3ccc(F)cc3)cc2)CC1	-14%	-1%	u	1%	-1%	-1%
COc1ccc(/C(C)=N/Nc2nc3ccccc3n3cnnc23)cc1OC	x	4%	11µM*	9%	u	-1%
COc1cccc2cc(-c3csc(NC(=O)CCC(=O)NCCCN4CCC(C)CC4)n3)c(=O)oc12	x	1.4µM*	9.5µM*	0.71µM*	u	u
C/C=C\C=C\C(=O)Nc1cccc(C2=NOC3(C2)C[C@H](C(N)=O)N(C(=O)c2ccccc2C(=O)c2ccccc2)C3)c1 (stereo not given in full)	x	3%	21µM*	-5%	u	-2%
Cc1ccc(CONC(=O)c2ccc(C)cc2)cc1	x	u	13µM*	u	u	u
C/C=C\C(=O)Nc1cccc(C2=NOC3(C2)C[C@@H](C(N)=O)N(C(=O)c2ccccc2)C3)c1 (stereo not given in full)	x	-2%	4%	-11%	10%	0%
CC(=O)c1ccc2c3c(cccc13)C(=O)N(CCc1ccccc1)C2=O	x	4µM*	11µM*	4µM*	u	-4%
COc1cccc(OCc2cc(C(=O)N3CCN(c4ccccc4OC)CC3)no2)c1	x	u	15µM*	u	u	17%
O=c1c(-c2ccc(F)c(F)c2)nc2cncnc2n1Cc1ccc(F)cc1	-37%	x	x	x	x	x
CCOC(=O)CC(NC(=O)c1cccc2c1C(=O)N(Cc1cccnc1)C2)c1ccc(OCC)c(OC)c1 (stereo not given)	x	-7%	-3%	2%	-20%	-1%
O=C(O)c1ccc(CSc2nnc(-c3ccccc3Br)o2)cc1	x	2%	24µM*	-1%	20%	6%
CCCc1nc2sc3c(=O)n(N)cnc3c2c2c1CCCC2	7%	-4%	-2%	-11%	0%	1%
CCCc1cc(=O)[nH]c(SCC(=O)Nc2sccc2C#N)n1	x	1%	-6%	-4%	14%	1%
O=C(Nc1sc2c(c1C(=O)O)CCCCC2)c1cccnc1	x	25%	17µM*	28%	19%	6%
CCc1cc(C(=O)COc2ccc(F)cc2)c(O)cc1O	x	3%	u	27%	u	12%
CNC(=O)C(=O)NCCN1CCN(C(=O)c2ccc([N+](=O)[O-])cc2)CC1	x	5%	-4%	-12%	11%	6%
CCOC(=O)c1cc(-c2cccs2)nc2c1c(C)nn2-c1ccccn1	-50%	-2%	u	-1%	u	-9%
CCOC(=O)c1ccc(NC(=O)c2nsc3ccccc23)cc1	5.6µM*	x	2.4µM*	x	x	x
COc1ccccc1C(=O)Nc1ccnn1C1CCN(Cc2cnc(N(C)C)s2)CC1	x	-6%	3%	10%	-11%	-6%
CN(c1cccc(NC(=O)CN(c2cccc(F)c2)S(C)(=O)=O)c1)S(C)(=O)=O	3%	-3%	-2%	-4%	-22%	-1%
